T1: BTN1A1 285-479 SPRY (domain begin residue: 285, domain end residue: 479), Q13410
T1 chain: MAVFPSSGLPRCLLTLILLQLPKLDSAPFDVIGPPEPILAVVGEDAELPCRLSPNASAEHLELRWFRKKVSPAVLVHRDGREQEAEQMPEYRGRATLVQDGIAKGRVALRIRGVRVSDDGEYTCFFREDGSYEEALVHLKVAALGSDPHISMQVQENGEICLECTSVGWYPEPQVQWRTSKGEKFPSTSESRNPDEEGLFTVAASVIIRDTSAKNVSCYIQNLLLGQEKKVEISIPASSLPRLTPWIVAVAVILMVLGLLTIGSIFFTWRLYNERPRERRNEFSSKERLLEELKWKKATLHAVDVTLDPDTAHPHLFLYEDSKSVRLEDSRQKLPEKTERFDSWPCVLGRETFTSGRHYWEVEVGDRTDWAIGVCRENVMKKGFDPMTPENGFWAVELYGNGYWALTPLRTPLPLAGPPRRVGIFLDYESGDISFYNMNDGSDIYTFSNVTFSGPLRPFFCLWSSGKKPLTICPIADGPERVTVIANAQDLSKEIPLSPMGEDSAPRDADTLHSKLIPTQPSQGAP

B1: unnamed (peptide)
chain: VPEWWWQGWDPHHVVE
B2: unnamed (peptide)
chain: GWWQSREYYMQDLMAS
B3: unnamed (peptide)
chain: WHPMDWMEHFQMMPDT
B4: unnamed (peptide)
chain: PKTGEPWHPWIPHWLA
B5: unnamed (peptide)
chain: SWDHWDEKMTSMVVFM
B6: unnamed (peptide)
chain: FDFWQAREYHMLNMMA
B7: unnamed (peptide)
chain: RDPHWQHKQQMQIVLM

Molecular target: ARPC3 1-178 P21-Arc (domain begin residue: 1, domain end residue: 178), O15145
Test: phage ELISA signal ratio (GST-PRM binding over GST background); higher = stronger binding of peptide-phage to the PRM
Protocol: (§1)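 Phage-displayed random hexadecapeptides (Cys-free, flanked by invariant Gly linkers, fused to the M13 P8 major coat protein) were selected over 5 rounds against GST-fused human PRM domains. Individual clones from rounds 4-5 were tested by phage ELISA, and positive clones binding the target but not GST were sequenced. Values are the ELISA signal ratio of target over background (GST); the background signal is given separately.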

Binder | phage ELISA signal ratio
B1 | 6.99

Molecular target: T1, BTN1A1 285-479 SPRY (domain begin …
Test: as above
Protocol: as §1

Binder | phage ELISA signal ratio
B2 | 5.49
B3 | 5.73
B4 | 8.34
B5 | 9.92
B6 | 10.3
B7 | 11.1
